Screening results as filed in PubChem.
12-LOX inh = Primary qHTS assay for inhibitors of human arachidonate 12S-lipoxygenase (ALOX12): Round 2; purified 12hLO, xylenol orange hydroperoxide absorbance; AID 1671190, 2021; Potency, µM (series often up to 108 µM), hits mostly inhibitors; Polyunsaturated fatty acid lipoxygenase ALOX12 (Homo sapiens), P18054; 580,000 compounds, 1.1% hits
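Purified human 12hLO (150 nM final) in 25 mM Hepes, 0.01% Triton X-100, pH 7.0 was preincubated 15 min at room temperature with compound. Then 40 uM arachidonic acid was added, 30 min. Hydroperoxide was read by Fe-XO absorbance ratio 573/405 nm.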
PLK1 PBD inh = qHTS for Inhibitors of PLK1-PDB (polo-like kinase 1 - polo-box domain): Primary Screen; Serine/threonine-protein kinase PLK1 (Homo sapiens), P53350; Plk1 PBD binding of FITC phosphopeptide, fluorescence polarization; AID 720504, 2013; 360,000 compounds, 2.8% hits; Potency, µM, hits mostly inhibitors; further: series mostly up to about 57 µM; nearly all actives have a fitted effect of over 65% in size
Target sequence (P53350 whole entry, looked up, the tested form may be a part): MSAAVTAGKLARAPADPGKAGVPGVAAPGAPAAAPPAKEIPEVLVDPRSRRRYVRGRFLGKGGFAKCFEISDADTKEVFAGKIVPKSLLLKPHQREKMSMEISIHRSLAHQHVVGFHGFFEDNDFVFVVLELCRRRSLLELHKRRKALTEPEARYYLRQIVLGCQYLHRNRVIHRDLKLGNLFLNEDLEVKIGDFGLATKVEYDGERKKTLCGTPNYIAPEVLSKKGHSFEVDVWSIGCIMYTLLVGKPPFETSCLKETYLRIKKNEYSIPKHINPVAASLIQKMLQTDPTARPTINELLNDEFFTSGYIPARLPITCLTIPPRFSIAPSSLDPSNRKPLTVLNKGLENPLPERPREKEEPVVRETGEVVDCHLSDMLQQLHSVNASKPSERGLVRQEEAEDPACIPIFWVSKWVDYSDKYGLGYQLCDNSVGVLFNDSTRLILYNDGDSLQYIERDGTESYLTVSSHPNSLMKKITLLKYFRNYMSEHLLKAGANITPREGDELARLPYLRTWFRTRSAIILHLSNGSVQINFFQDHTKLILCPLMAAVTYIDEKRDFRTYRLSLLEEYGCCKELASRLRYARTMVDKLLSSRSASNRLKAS
Sfp inh = qHTS Assay for Inhibitors of Bacillus subtilis Sfp phosphopantetheinyl transferase (PPTase); Biochemical Sfp PPTase activity, qHTS; Potency, µM, hits mostly inhibitors; AID 1490, 2009; 310,000 compounds, 3.5% hits;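 further: the enzyme is Sfp with the accession as filed and its product quenches rhodamine fluorescence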
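Fluorescence-quenching assay with 15 nM Sfp, 5 uM rhodamine-CoA and 12.5 uM BHQ-2-labelled ybbR peptide in pH 7.6 Hepes/MgCl2 buffer. Enzyme was pre-incubated with compound for 15 min at room temperature. Rate was taken from the 30-min fluorescence change (525/598 nm).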
VDR inh = Inhibitors of the vitamin D receptor (VDR): qHTS. 400,000 compounds, 0.93% hits. VDR-SRC2-3 peptide fluorescence polarization, 2 h. Vitamin D3 receptor (Homo sapiens), P11473. AID 504847, 2011. Potency, µM, actives largely listed as inhibitors
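The screen uses fluorescence polarization to detect compounds that interfere with recruitment of the SRC2-3 coactivator peptide to VDR; plates are read after 2 h at room temperature.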
Large screens that a line does not name were inactive. A selection: hits, their analogues and other compounds. The true share with any hit is near 4.2%. The call rests on the fitted dose curve; in most records, active means well fitted curve in the direction sought with a large enough effect; inconclusive means small, poorly fitted or top-dose-only effect, or another doubt; inactive means no such curve, though single readings can be large; an effect the other way counts as inactive or inconclusive.

C[C@@H]1CN([C@H](C)CO)C(=O)CCCn2nncc2CO[C@H]1CN(C)Cc1cccc(O)c1	none (no result: Sfp inh, VDR inh)
Cn1cc(/C=C/C(=O)N2CCCC(C(=O)c3cccc(C(F)(F)F)c3)C2)cn1 (stereo not given)	none
Clc1ccccc1CN1CCC(Cc2ccccc2)CC1	12-LOX inh inconclusive
O=S(=O)(NCc1ccccc1)c1ccc(Cl)cc1	none
CCOc1ccc(N2CC(C(=O)OCC(=O)c3ccc(OC)cc3)CC2=O)cc1 (stereo not given)	PLK1 PBD inh 29.9µM, VDR inh inconclusive
CC(=O)Nc1ccc(SCC(c2ccccc2)N2CCN(CCc3ccccc3)CCC2=O)cc1 (stereo not given)	none (no result: 12-LOX inh, PLK1 PBD inh)
CCCc1nnc(NC(=O)CCC(=O)NC2CCCCCC2)s1	none
COc1ccc(C(=S)N2CCNCC2)cc1	none
COc1ccc(C2/C(=C(/O)c3ccc(F)cc3)C(=O)C(=O)N2c2ccccn2)cc1OC (stereo not given)	12-LOX inh inconclusive, PLK1 PBD inh 11.9µM, VDR inh inconclusive
CCOCCc1nnc(NC(=O)C2CC(=O)N(c3ccc(OCC)cc3)C2)s1 (stereo not given)	none
COC(=O)c1ccc(C2/C(=C(\O)c3cccc(OC)c3)C(=O)C(=O)N2c2ccccn2)cc1 (stereo not given)	12-LOX inh 1.12µM (no result: PLK1 PBD inh, Sfp inh, VDR inh)
CC[C@H](C)C(=O)O[C@H]1CCC=C2C=C[C@H](C)[C@H](CC[C@@H]3C[C@H](O)CC(=O)O3)[C@H]21	VDR inh inconclusive (no result: PLK1 PBD inh)
CN(CCc1ccccn1)C(=O)CC1C(=O)NCCN1Cc1ccc(-c2ccccc2)cc1 (stereo not given)	Sfp inh 50.1µM
CCc1nnc(NS(=O)(=O)c2ccc(NC(=O)/C=C/c3ccccc3Cl)cc2)s1	12-LOX inh inconclusive, PLK1 PBD inh inconclusive
Cc1ccc(C(=O)CSc2nc(C(C)C)nc3ccccc23)cc1	Sfp inh 40µM
COc1cccc(NC(=O)/C=C\c2ccc(Cl)cc2)c1	none (no result: PLK1 PBD inh)
CC(C)(C)NC(=O)C[C@H]1C[C@H](C(=O)N2CCCCC2)[C@@]2(C)c3[nH]c4cc(-c5ccco5)ccc4c3CCN2C1=O	12-LOX inh inconclusive, PLK1 PBD inh 24µM, VDR inh inconclusive (no result: Sfp inh)
O=C(O)c1cccc(N2C(=O)C3C4C=CC(C4=C(c4ccccc4)c4ccccc4)C3C2=O)c1 (stereo not given)	12-LOX inh inconclusive, PLK1 PBD inh 30µM, Sfp inh 35µM
S=C(Nc1ccc(Oc2ccccc2)cc1)N1CCN(c2ccccn2)CC1	PLK1 PBD inh 24µM, Sfp inh inconclusive
CN(Cc1ccccc1)C(=O)NC1CCCCC1	none
CCN1CCN(Cc2ccc(NC(=O)c3cc(NC(=O)C(=O)c4c[nH]c5ccccc45)cc(OC)c3)cc2C(F)(F)F)CC1	Sfp inh 50.1µM
CCOC(=O)C(C)Sc1nc2c(c(=O)[nH]c(=O)n2C)n1Cc1ccc(Cl)cc1 (stereo not given)	12-LOX inh inconclusive, PLK1 PBD inh 21µM, Sfp inh inconclusive, VDR inh 89µM
O=C(O)c1cccc2c(/C=N/Nc3ccccn3)c[nH]c12	Sfp inh 50µM (no result: 12-LOX inh)
Cc1c(C(C)(C)C)sc(=NC(=O)c2ccccc2O)n1C	none
CCCCOC(=O)c1nc2ccccc2nc1Nc1cccc(OC)c1	12-LOX inh 6.31µM (no result: PLK1 PBD inh, Sfp inh, VDR inh)
O=C(Nc1cccc(-n2cccn2)c1)C1CCCN1C(=O)C1CCC1 (stereo not given)	none (no result: PLK1 PBD inh, Sfp inh, VDR inh)
Cc1cccc2sc(N(CCCN(C)C)C(=O)c3nc4ccccc4s3)nc12	Sfp inh 79µM
COc1ccc(-c2cnc3c(NC=O)cc(-c4ccoc4)cn23)cc1OC	12-LOX inh 5.01µM (no result: Sfp inh, VDR inh)
CC(C)CSc1nc2c(c(=O)[nH]c(=O)n2C)n1CC(O)COc1ccc(Cl)cc1 (stereo not given)	none (no result: PLK1 PBD inh, Sfp inh, VDR inh)
O=C(Nc1cnc2ccccc2c1)N1CCCCC1	none
C/C(=N\NC(=O)c1cccs1)c1cccnc1	PLK1 PBD inh 21µM, VDR inh 79µM
Cc1cccc(NC2=NC(C)(C)N=C(N)N2)c1C	VDR inh 25µM
O=S(=O)(c1ccc(C2=CSC3=NCCN23)cc1)N1CCOCC1	Sfp inh 56µM
C#CCOCCOCCOCCNc1nc(N2CCN(C(=O)[C@H]([C@@H](C)CC)n3cc(CCCN=C(N)N)nn3)CC2)nc(N2CCN(C(=O)[C@H]([C@@H](C)CC)n3cc(CCC(=O)O)nn3)CC2)n1	12-LOX inh 10µM (no result: Sfp inh)
Cc1ccc(C)c(NC(=S)Nc2cccc3cnccc23)c1	12-LOX inh inconclusive, PLK1 PBD inh inconclusive, Sfp inh 31.6µM
CCCCn1c(=O)c(CCc2ccccc2)nc2c1c(=O)[nH]c(=O)n2Cc1ccccc1	12-LOX inh 35µM (no result: PLK1 PBD inh, Sfp inh, VDR inh)
O=C(NCc1ccco1)c1cccnc1-c1nc2ccccc2s1	12-LOX inh inconclusive, PLK1 PBD inh 23.8µM, Sfp inh 22.4µM, VDR inh inconclusive
COc1cc2[nH]c(=S)nc(NCCc3ccc(C)cc3)c2cc1OC	PLK1 PBD inh 29.9µM
Cc1ccc(NC(=O)C2CCCN(C3=NS(=O)(=O)c4ccccc43)C2)c(O)c1 (stereo not given)	12-LOX inh inconclusive (no result: Sfp inh)
CN(C1CCCCC1)S(=O)(=O)c1ccc(Cl)c(C(=O)O)c1	PLK1 PBD inh 19µM, VDR inh inconclusive
COc1ccccc1CN1C(=O)C(=O)N(Cc2cccc(C)c2)C1=O	none
CC(C)C[C@H](NC(=O)c1cc2cc(Cl)ccc2n1C)C(=O)N1CCC[C@H]1C(=O)O	12-LOX inh inconclusive
O=C(Nc1nncs1)c1cccc(S(=O)(=O)N2CCc3ccccc32)c1	PLK1 PBD inh 3.4µM, VDR inh inconclusive
Cc1nnc(SCC(=O)Nc2ccccc2F)n(N)c1=O	none
Clc1ccccc1-c1nnc2sc(-c3ccncc3)nn12	PLK1 PBD inh 26.7µM, VDR inh inconclusive
CC(Sc1nc(-c2ccccc2)cc(C(F)(F)F)n1)C(=O)Nc1sc2c(c1C(N)=O)CCC2 (stereo not given)	Sfp inh inconclusive
O=C(c1ccco1)c1coc2c1cc(O)c1ccccc12	12-LOX inh inconclusive, PLK1 PBD inh 30µM
CCn1nc(NS(=O)(=O)c2ccc(NC(C)=O)cc2)c2cc3ccccc3nc21	PLK1 PBD inh 24µM, VDR inh inconclusive
NC(=S)C1COc2ccccc2O1 (stereo not given)	PLK1 PBD inh inconclusive
Nc1ccccc1C(=O)C[C@H](N)C(=O)O	12-LOX inh inconclusive, Sfp inh 71µM
Cc1ccc2c(c1)c1c(n2CC(O)CNC2CCCCC2)CCCC1 (stereo not given)	12-LOX inh 28.2µM
c1c2c(cc3sc(N4CCCCC4)nc13)OCO2	PLK1 PBD inh inconclusive
Cc1c(C)c2c(OCC(=O)NCC(=O)NCC(=O)O)cc3c(c2oc1=O)CCC(C)(C)O3	PLK1 PBD inh 12µM, VDR inh inconclusive
Cc1ccc(N=C2NC(=O)/C(=C/C=C/c3ccco3)S2)cc1	12-LOX inh 32µM, PLK1 PBD inh inconclusive, Sfp inh inconclusive, VDR inh inconclusive
COC(=O)C(CSCc1ccccc1)NC(=O)CSc1nc(C)cc(=O)[nH]1 (stereo not given)	PLK1 PBD inh 26.7µM
Cc1cccc(-c2nc3cc(NC(=O)/C=C/c4ccco4)ccc3o2)c1	12-LOX inh 11µM (no result: PLK1 PBD inh, Sfp inh, VDR inh)
COc1ccc2[nH]c(=O)c(CN(C)S(=O)(=O)c3ccccc3)cc2c1	none (no result: PLK1 PBD inh, Sfp inh, VDR inh)
COc1ccc(NC(=S)N2CCN(S(=O)(=O)c3ccc(C)cc3)CC2)cc1	none
